The panel holds about 83,000 compounds, 20% with a hit somewhere; the sample as a whole holds those more often.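 In brief: 96-well plates, 48 h treatment, single concentration, percent growth endpoint.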 The source made the active and inactive calls. Rule for the calls: active = growth percent below 10; inactive = the rest.
How the values were obtained:
Assay in all cases: NCI-60 one-dose screen, 48 h (100 = growth as untreated, 0 = no growth, -100 = all killed)
Details in all cases: 10 µM unless noted
SK-MEL-2 melanoma = tested on: SK-MEL-2 melanoma
EKVX NSCLC = tested on: EKVX NSCLC
SN12C renal = tested on: SN12C renal
UO-31 renal = tested on: UO-31 renal
TK-10 renal = tested on: TK-10 renal
ACHN renal = tested on: ACHN renal
CAKI-1 renal = tested on: CAKI-1 renal
A498 renal = tested on: A498 renal
CCRF-CEM leukemia = tested on: CCRF-CEM leukemia
MOLT-4 leukemia = tested on: MOLT-4 leukemia
SR leukemia = tested on: SR leukemia
RPMI-8226 leukemia = tested on: RPMI-8226 leukemia
OVCAR-8 ovarian = tested on: OVCAR-8 ovarian
OVCAR-5 ovarian = tested on: OVCAR-5 ovarian
OVCAR-4 ovarian = tested on: OVCAR-4 ovarian
SK-OV-3 ovarian = tested on: SK-OV-3 ovarian
IGROV1 ovarian = tested on: IGROV1 ovarian
OVCAR-3 ovarian = tested on: OVCAR-3 ovarian
HS 578T breast = tested on: HS 578T breast
NCI/ADR-RES ovarian = tested on: NCI/ADR-RES ovarian

Measured: growth

Cc1nc2c(=O)nc3s/c(=C\c4ccco4)c(=O)n3c2nc1C
active: HS 578T breast -95.1%
inactive: SK-MEL-2 melanoma 109% | EKVX NSCLC 91.8% | SN12C renal 97.8% | UO-31 renal 73.1% | TK-10 renal 92.9% | ACHN renal 99.2% | CAKI-1 renal 88.4% | A498 renal 50.9% | CCRF-CEM leukemia 108% | MOLT-4 leukemia 106% | SR leukemia 94.2% | RPMI-8226 leukemia 116% | OVCAR-8 ovarian 96.1% | OVCAR-5 ovarian 101% | OVCAR-4 ovarian 101% | SK-OV-3 ovarian 102% | IGROV1 ovarian 93.4% | OVCAR-3 ovarian 105% | NCI/ADR-RES ovarian 93.5%

C=C(C)[C@@H]1CC[C@]2(C)[C@H](CC=C3[C@@H]4CC(C)(C)CC[C@]4(CO)CC[C@]32C)[C@@]1(C)CCCN
active: SK-MEL-2 melanoma -35.7% | SN12C renal -59.7% | TK-10 renal -45.8% | ACHN renal -40.8% | CCRF-CEM leukemia -18.4% | MOLT-4 leukemia -35.9% | SR leukemia -52.1% | RPMI-8226 leukemia -47.5% | OVCAR-8 ovarian -85.1% | OVCAR-4 ovarian -21.8% | IGROV1 ovarian 8.73% | OVCAR-3 ovarian -42%
inactive: EKVX NSCLC 97.4% | UO-31 renal 47.7% | CAKI-1 renal 40.3% | A498 renal 80.5% | OVCAR-5 ovarian 26% | SK-OV-3 ovarian 82.8% | HS 578T breast 43.4% | NCI/ADR-RES ovarian 49.1%

N=c1c(S(=O)(=O)c2ccccc2)cc2c(=O)n3ccccc3nc2n1CC1CCCO1 (stereo not given)
inactive: SK-MEL-2 melanoma 112% | EKVX NSCLC 107% | SN12C renal 96.8% | UO-31 renal 56.4% | TK-10 renal 114% | ACHN renal 103% | CAKI-1 renal 85.2% | A498 renal 84.1% | CCRF-CEM leukemia 109% | MOLT-4 leukemia 102% | SR leukemia 106% | RPMI-8226 leukemia 109% | OVCAR-8 ovarian 116% | OVCAR-5 ovarian 89.8% | OVCAR-4 ovarian 99.9% | SK-OV-3 ovarian 99.3% | IGROV1 ovarian 102% | OVCAR-3 ovarian 108% | HS 578T breast 104% | NCI/ADR-RES ovarian 98.7%

CC1(C)CC2=C3C=C[C@@H]4[C@@]5(C)CCC(=O)C(C)(C)[C@@H]5CC[C@@]4(C)[C@]3(C)CC[C@@]2(C(=O)O)C[C@H]1O
active: SK-MEL-2 melanoma 9.89% | ACHN renal 8.49% | RPMI-8226 leukemia -7.05% | SK-OV-3 ovarian 1%
inactive: EKVX NSCLC 34.9% | SN12C renal 21.8% | UO-31 renal 17.1% | TK-10 renal 16.9% | CAKI-1 renal 22.9% | A498 renal 34.9% | CCRF-CEM leukemia 13.3% | MOLT-4 leukemia 19.5% | SR leukemia 24.4% | OVCAR-8 ovarian 32.6% | OVCAR-5 ovarian 74.4% | OVCAR-4 ovarian 24.4% | IGROV1 ovarian 16.5% | OVCAR-3 ovarian 11.6% | HS 578T breast 58.1% | NCI/ADR-RES ovarian 33.3%

CN(CCCNC(=O)Cc1ccc2ccc3cccc4ccc1c2c34)CCCNc1cc(-c2ccc3ccccc3c2)nc2ccccc12
active: SK-MEL-2 melanoma -59.5% | EKVX NSCLC -44.6% | SN12C renal -66.2% | UO-31 renal -47.4% | TK-10 renal -58.2% | ACHN renal -66.4% | CAKI-1 renal -36.9% | A498 renal -62% | CCRF-CEM leukemia -74.5% | MOLT-4 leukemia -82.9% | SR leukemia -70.8% | RPMI-8226 leukemia -47% | OVCAR-8 ovarian -25.3% | OVCAR-5 ovarian -88.2% | OVCAR-4 ovarian -83% | SK-OV-3 ovarian -85.6% | IGROV1 ovarian -19.4% | OVCAR-3 ovarian -81.5% | HS 578T breast -32% | NCI/ADR-RES ovarian -77.7%

COc1ccc(-c2nc(-c3cn(C)c4ncccc34)cs2)cc1
inactive: SN12C renal 14.1% [100 µM] | UO-31 renal 14.4% [100 µM] | A498 renal 24.1% [100 µM] | SR leukemia 12.2% [100 µM] | OVCAR-8 ovarian 11.5% [100 µM] | OVCAR-5 ovarian 28% [100 µM] | IGROV1 ovarian 17.9% [100 µM] | OVCAR-3 ovarian 17.9% [100 µM] | HS 578T breast 38.8% [100 µM]
active: SK-MEL-2 melanoma 1.08% [100 µM] | EKVX NSCLC -26.4% [100 µM] | TK-10 renal -21.3% [100 µM] | ACHN renal 8.63% [100 µM] | CAKI-1 renal 0.0611% [100 µM] | CCRF-CEM leukemia 2.08% [100 µM] | MOLT-4 leukemia 2.81% [100 µM] | RPMI-8226 leukemia -28.1% [100 µM] | OVCAR-4 ovarian 1.57% [100 µM] | SK-OV-3 ovarian -3.58% [100 µM] | NCI/ADR-RES ovarian 3.69% [100 µM]

C#Cc1cccc(Nc2nc(C)nc3cc(NC(=O)CCl)ccc23)c1
inactive: A498 renal 48.2%
active: SK-MEL-2 melanoma -69.8% | EKVX NSCLC -58.8% | SN12C renal -67.8% | UO-31 renal -91.8% | TK-10 renal -93.9% | ACHN renal -92% | CAKI-1 renal -91% | CCRF-CEM leukemia -12.3% | MOLT-4 leukemia -20.7% | SR leukemia -40.4% | RPMI-8226 leukemia -47.5% | OVCAR-8 ovarian -15.4% | OVCAR-5 ovarian -84.7% | OVCAR-4 ovarian -42.2% | SK-OV-3 ovarian 8.47% | IGROV1 ovarian -56.7% | OVCAR-3 ovarian -88.2% | HS 578T breast -11.6% | NCI/ADR-RES ovarian -22%

O=C1/C(=C/c2ccc(O)c(O)c2)COc2ccc(-c3ccccc3)cc21
inactive: SK-MEL-2 melanoma 59% | EKVX NSCLC 78.8% | SN12C renal 13.9% | TK-10 renal 25.8% | ACHN renal 15.3% | A498 renal 30.7% | CCRF-CEM leukemia 16.2% | MOLT-4 leukemia 10.9% | OVCAR-8 ovarian 26.5% | OVCAR-5 ovarian 50.6% | OVCAR-4 ovarian 26.6% | SK-OV-3 ovarian 81.1% | OVCAR-3 ovarian 20.2% | HS 578T breast 15% | NCI/ADR-RES ovarian 19.2%
active: UO-31 renal -64.6% | CAKI-1 renal 4.86% | SR leukemia -20% | RPMI-8226 leukemia -13.1% | IGROV1 ovarian -13.1%

— PubChem BioAssay (NCI)
